Assay outcomes from PubChem BioAssay.
Rows were chosen to be rich in hits. Some 8.3% of all compounds tested hit in one or more screens of this group.
Giardia killer = Giardia lamblia killing | Giardia lamblia trophozoite viability | activity change, % at 7.66 µM, hits read low | hit rate 0.15% among 340,000 | AID 540267; in the data active means activity change below about -80%; inconclusive means between about -30% and that limit;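 further: parasites exposed to compound for two days anaerobically before the ATP read; on the % scale 0 is the no-effect control and ±100 the full control effect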
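Viability, read as ATP luminescence: trophozoites at 100 cells/well, compound added, 48 hrs anaerobic at 37 deg C, then 15-30 min room-temperature development before reading.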
VP16 counter = counter-screen for ROR gamma inhibitors: Gal4-VP16 reporter | Drosophila S2 Gal4-VP16 UAS-luciferase, luminescence, 20 h | Potency, µM (doses to about 53.6 µM), without a hit: at the top dose activity, negative = inhibition, hits mostly inhibitors | hit rate 3.5% among 310,000 | AID 2546;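 further: Gal4-VP16 expression switched on by copper sulfate through the metallothionein promoter; potency means the concentration at half of the fitted maximal effect; on the % scale 0 is the no-effect control and ±100 the full control effect; nearly all actives have a fitted effect of over 50% in size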
SW480 rereplic = induces DNA re-replication in SW480 colon adenocarcinoma cells. AID 624297. SW480 DNA re-replication, Hoechst DNA content imaging, 48 h. hit rate 1.8% among 340,000. Potency, µM (top dose mostly 46.1 µM), for the others: at the highest dose re-replication activation, usual class: activators; further: potency means the concentration at half of the fitted maximal effect; % of control where 0% means no effect; nearly all actives have a fitted effect of over 55% in size
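Quantitative HTS format with DMSO vehicle controls; 48 hr drug incubation at 37 C, then 40 min Hoechst staining and scanning imager measurement at 405 nm excitation.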
RORgamma inh = inhibitors of mouse ROR gamma transcriptional activity; Potency, µM (top dose mostly 53.6 µM), inactives show top-dose activity change, negative = inhibition, hits mostly inhibitors; AID 2551; P51450; hit rate 5.4% among 310,000; Drosophila S2 Gal4-RORgamma UAS-luciferase reporter, 20 h; further: potency means the concentration at half of the fitted maximal effect; on the % scale 0 is the no-effect control and ±100 the full control effect; nearly all actives have a fitted effect of over 60% in size
Target sequence (P51450 whole entry, looked up, the tested form may be a part): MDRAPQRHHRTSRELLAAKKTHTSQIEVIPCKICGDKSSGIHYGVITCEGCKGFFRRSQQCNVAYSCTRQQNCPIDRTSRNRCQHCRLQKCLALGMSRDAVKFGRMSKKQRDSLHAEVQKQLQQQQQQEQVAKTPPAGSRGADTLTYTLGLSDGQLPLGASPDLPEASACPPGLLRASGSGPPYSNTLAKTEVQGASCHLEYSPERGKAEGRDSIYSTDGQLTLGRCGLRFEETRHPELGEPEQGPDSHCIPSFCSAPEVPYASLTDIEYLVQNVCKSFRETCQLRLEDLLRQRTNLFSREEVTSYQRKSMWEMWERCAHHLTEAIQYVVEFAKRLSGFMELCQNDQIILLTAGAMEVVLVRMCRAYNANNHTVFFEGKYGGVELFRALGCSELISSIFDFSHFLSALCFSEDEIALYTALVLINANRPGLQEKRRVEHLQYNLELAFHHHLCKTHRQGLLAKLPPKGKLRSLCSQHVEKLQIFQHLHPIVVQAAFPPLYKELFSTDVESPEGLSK
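Luciferase reporter read in Schneider cells carrying Gal4-RORγ (mouse) and UAS-Photinus luciferase; cells given compound 1 h before 700 uM copper sulfate induction, then incubated 20 h at ambient temperature.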
BCR signal inh = chronic active BCR signaling inhibition; ABC-DLBCL IkBa-CBG/CBR reporter, luminescence ratio, 4 h; Potency, µM (titrated, usually from 46.1 µM), inactives show at the top dose activity change, negative = inhibition, actives largely listed as inhibitors; hit rate 0.05% among 340,000; AID 493014; active means well fitted inhibition curve with a large enough effect in the signal ratio, with a control signal flat, not every such curve was filed as active; inconclusive means small, poorly fitted or top-dose-only effect, or effect the other way, or a change in a side signal; the % refers to the signal ratio;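 further: potency means the concentration at half of the fitted maximal effect; plate controls were basal doxycycline-induced cells for no effect and cells given 10 µM MG132 for full effect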
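Concentration-response series (up to 46 uM) were applied to TMD8 dual-reporter cells for 4 h at 37C with doxycycline. Green/red ratio, after filter-overlap correction, defined %Activity; red signal alone was normalised to basal cells and zero luminescence.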
MCF10A rereplic = induces DNA re-replication in MCF 10a normal breast cells | Potency, µM (titrated, usually from 46.1 µM), without a hit: at the top dose activity, positive = re-replication, hits mostly activators | AID 624296 | hit rate 2.9% among 350,000 | MCF 10A DNA re-replication, Hoechst nuclear intensity, 48 h; further: potency means the concentration at half of the fitted maximal effect; % of control where 0% means no effect; nearly all actives have a fitted effect of over 50% in size
Active calls of the source: *; [ ] = remark or other dose. Unless noted, the call rests on the fitted dose curve; in most records, active means well fitted curve in the direction sought with a large enough effect; inconclusive means small, poorly fitted or top-dose-only effect, or another doubt; inactive means no such curve, though single readings can be large; an effect the other way counts as inactive or inconclusive.

`CC(C)c1ccc(NC(=S)NCc2cccs2)cc1` gave Giardia killer 1, VP16 counter inconclusive, SW480 rereplic inconclusive, RORgamma inh 16µM*, BCR signal inh 19% and MCF10A rereplic inconclusive.
Screening O=C(OCC(=O)N1CCCCC1)c1ccc2ccccc2n1 returned Giardia killer 2, SW480 rereplic -9%, BCR signal inh -2% and MCF10A rereplic 0%.
For Cc1ccc(-c2cc(C3C4C=CCCC4(C)C(=O)N3Cc3ccccc3)ccc2F)cc1 (stereo not drawn) the results were Giardia killer -23, VP16 counter -3% and RORgamma inh 15%.
`CCC(=O)NNc1ncnc2c1cnn2-c1ccccc1` gave Giardia killer 21, VP16 counter -2%, SW480 rereplic -12%, RORgamma inh -26%, BCR signal inh inconclusive and MCF10A rereplic -7%.
`COc1cc(/C=C(\C#N)c2nc3ccccc3[nH]2)cc(OC)c1O` gave Giardia killer 24, VP16 counter -19%, SW480 rereplic inconclusive, RORgamma inh 8%, BCR signal inh inconclusive and MCF10A rereplic inconclusive.
Cc1ccccc1NC(=O)c1ccc(-n2cncn2)nc1 was read as Giardia killer 13, VP16 counter -6%[0.365 µM], SW480 rereplic 1%, RORgamma inh 18µM*, BCR signal inh -6% and MCF10A rereplic 3%.
`CCn1c(C)cc(C=C2C(=O)c3ccccc3C2=O)c1C` gave Giardia killer -20, VP16 counter -42%, SW480 rereplic inconclusive, RORgamma inh 11µM*, BCR signal inh inconclusive and MCF10A rereplic inconclusive.
Screening CCOC(=O)C1=C(CC)OC(N)=C(C#N)C1c1ccsc1 (stereo not drawn) returned Giardia killer -8, VP16 counter inconclusive, SW480 rereplic 0.26µM*, RORgamma inh 2%, BCR signal inh -6% and MCF10A rereplic 4%.
For C=CCC1S/C(=N/N=C/c2cccs2)NC1=O (stereo not drawn) the results were Giardia killer -3, VP16 counter 5.6µM*, SW480 rereplic -1%, RORgamma inh 2µM*, BCR signal inh inconclusive and MCF10A rereplic 0%.
`CS(=O)(=O)N1N=C(c2cccs2)CC1c1ccccc1O` (stereo not drawn) gave Giardia killer -2, VP16 counter 4%, SW480 rereplic 1%, RORgamma inh 9%, BCR signal inh inconclusive and MCF10A rereplic -8%.
Screening CCn1nnc2c(N3CCCC3)ncnc21 returned Giardia killer -16.
For COc1cc(-c2nnc(NC(=O)CCS(=O)(=O)c3ccc(F)cc3)o2)cc(OC)c1OC the results were Giardia killer -18, SW480 rereplic 23%, BCR signal inh 0% and MCF10A rereplic 16µM*.
COc1ccc(/C=C2/CCCC(CN(C)C)C2=O)cc1 (stereo not drawn) was read as Giardia killer 3, SW480 rereplic 9.2µM* and MCF10A rereplic 2.9µM*.
COC(=O)c1sc(NC(=O)COc2cccnc2[N+](=O)[O-])c(C(=O)OC)c1C was read as Giardia killer -82*, SW480 rereplic inconclusive, BCR signal inh inconclusive and MCF10A rereplic 24%.
For Cc1cc(OCc2cc(C(=O)N3CCC(Oc4cccnc4)CC3)no2)cc(C)c1Cl the results were Giardia killer -6, VP16 counter inconclusive, SW480 rereplic 2%, RORgamma inh -28%, BCR signal inh 2% and MCF10A rereplic 21µM*.
For COc1ccc(S(=O)(=O)N2CCCCCC2)cc1C(=O)N(C)Cc1c(F)cccc1Cl the results were Giardia killer -18, SW480 rereplic -1%, BCR signal inh inconclusive and MCF10A rereplic inconclusive.
Screening Cn1c2ccccc2c2cc(C(=O)NNC(=O)CCl)sc21 returned Giardia killer 3, VP16 counter -28%, SW480 rereplic inconclusive, RORgamma inh 14µM*, BCR signal inh inconclusive and MCF10A rereplic 21µM*.
Cc1ccc(S(=O)(=O)c2c(C)nn(C(C)(C)C)c2OC(=O)c2cccs2)cc1 was read as Giardia killer -7, VP16 counter -3%, SW480 rereplic -5%, RORgamma inh inconclusive, BCR signal inh 7% and MCF10A rereplic 18µM*.
For Cc1cc(C)nc(NC(=O)c2ccc(C)c([N+](=O)[O-])c2)n1 the results were Giardia killer 2, VP16 counter 2%, SW480 rereplic -7%, RORgamma inh -17%, BCR signal inh 2% and MCF10A rereplic -8%.
CN(C(=O)COC(=O)C1CCN(S(=O)(=O)c2c(Cl)cccc2Cl)CC1)c1ccccc1 was read as Giardia killer -30, SW480 rereplic 12%, BCR signal inh 7% and MCF10A rereplic 2%.
For COc1cccc(-c2cncnc2NCCc2cnc[nH]2)c1 the results were VP16 counter 2% and RORgamma inh -32%.
Cc1ccc2nc(-c3ccc(NC(=O)CN4CCN(c5ccccn5)CC4)cc3)sc2c1 was read as Giardia killer -19, VP16 counter inconclusive, SW480 rereplic inconclusive, RORgamma inh inconclusive, BCR signal inh inconclusive and MCF10A rereplic 13µM*.
For Cc1ccc(S(=O)(=O)N2CCC(=O)N(C(COCc3ccc(Cl)c(Cl)c3)Cc3ccccc3)CC2)cc1 (stereo not drawn) the results were Giardia killer -30, VP16 counter -5%, SW480 rereplic -36%, RORgamma inh 9%, BCR signal inh 3% and MCF10A rereplic 23µM*.
For Cc1ccsc1/C=N/NC(=O)c1sccc1C the results were Giardia killer -5, VP16 counter inconclusive, SW480 rereplic 2%, RORgamma inh 7.9µM*, BCR signal inh inconclusive and MCF10A rereplic -2%.
`Cc1ccc(N2CC(NC(=O)c3ccc(S(=O)(=O)N4CCOCC4)cc3)CC2=O)cc1` (stereo not drawn) gave BCR signal inh -4%.
Cc1ccc(C)c(N(C(=O)CNC(=O)c2ccco2)C(C(=O)NC2CCCC2)c2ccncc2)c1 (stereo not drawn) was read as Giardia killer -16, VP16 counter -11%, SW480 rereplic 0%, RORgamma inh 2%, BCR signal inh 3% and MCF10A rereplic -3%.
`O=C(CC1C(=O)NCCN1Cc1ccccc1C(F)(F)F)NCCn1cccn1` (stereo not drawn) gave Giardia killer -30, VP16 counter -9%, SW480 rereplic inconclusive, RORgamma inh -3%, BCR signal inh inconclusive and MCF10A rereplic inconclusive.
